From the supplement of paper PMC8387472

Each target was assayed with CO[C@H]1/C=C/O[C@@]2(C)Oc3c(C)c(O)c4c(O)c(c(/C=N/N5CCN(C6CCCC6)CC5)c(O)c4c3C2=O)NC(=O)/C(C)=C\C=C\[C@H](C)[C@H](O)[C@@H](C)[C@@H](O)[C@@H](C)[C@H](OC(C)=O)[C@@H]1C [Rifapentine] (assay: fraction of microhomology deletions among edited reads; higher = more MH deletions). Settings: mESC; 2uM; 72 h treatment, harvest day 5.

| Target | fraction of microhomology deletions among edited reads |
| --- | --- |
| 32.0 (DMSO control at this site: 1-bp insertion 0.03, MH deletion 0.85, edited 0.898) AGAAGTCCAGGATCAGGGGGACTGGGGTCGGGAGGGTGGGGCAGGAAGGAAGCCAGAATCA | 0.91 |
| 26.0 (DMSO control at this site: 1-bp insertion 0.518, MH deletion 0.262, edited 0.026) AGGGCGCGCCCCACGCACTCTGCGGCAAGTCCCTCTGCGGCAAGTCCTCGGCCCGGAAGAC | 0.272 |
| 34.0 (DMSO control at this site: 1-bp insertion 0.184, MH deletion 0.385, edited 0.103) ATTATAGGACCCTGAGGGAGCAGAGATGTGGGAATGGGGGCCGAGCCAATTGTGATGTAAG | 0.567 |
| 18.0 (DMSO control at this site: 1-bp insertion 0.114, MH deletion 0.789, edited 0.094) GCGCAAGTGCATAAGTTTTTCTTAAGGCGTGCCTTTAAGGCGTGCCTTTGTCGGTCCTGGA | 0.805 |
| 41.0 (DMSO control at this site: 1-bp insertion 0.022, MH deletion 0.754, edited 0.115) AAAGAGACAGCAGGTATGAATCCATCTTCCTGACCCTTGGGACCAGCCGGGGCAGTGAAGC | 0.699 |
| 15.0 GCGCCTCCAATGACCCAGTGGGATCCTACTCCATAATGGGATCCTGGGGATTCCTCGCTCC | 0.426 |
| 47.0 (DMSO control at this site: 1-bp insertion 0.095, MH deletion 0.585, edited 0.118) GAGTGGTCCCGAGCCAGGAACTGTGTGTGTTGCAGGGGGGCAGTAACTCCCCAACTCCCTC | 0.57 |
| 35.0 (DMSO control at this site: 1-bp insertion 0.01, MH deletion 0.72, edited 0.098) CCACTTTTAGAGAGGGTGAAAATCATCAGTTATCATCAGGGCAACAAATTGCTTTCTCCTA | 0.776 |
| 16.0 (DMSO control at this site: 1-bp insertion 0.172, MH deletion 0.29, edited 0.05) CGGACTGCACACATGGGTAGGATCGTGCACGCGAGGTAGGATCGTGCACGCGAAGTTATTC | 0.319 |
| 19.0 (DMSO control at this site: 1-bp insertion 0.121, MH deletion 0.101, edited 0.057) TCTGCAGGGGTCGGAACCCGGGGGCTAGGGCTATCCCGGGGGCTAGGGCTATTAGCGAACC | 0.243 |
| 22.0 (DMSO control at this site: 1-bp insertion 0.573, MH deletion 0.229, edited 0.045) CTGATGGTTGAAGGATTTAGCCGGGGTCCTAGACGCCGGGGTCCTAGACGAAAGGGCCACG | 0.142 |
| 38.0 (DMSO control at this site: 1-bp insertion 0.063, MH deletion 0.487, edited 0.17) GGGCTGGGTGCTAAAATGAGGAGCTCCAAGAAGACTGAGGTGAACCTGGAGGCCCCTGAGC | 0.507 |
| 5.0 (DMSO control at this site: 1-bp insertion 0.214, MH deletion 0.567, edited 0.105) CGCTGACCCGAGACCTACGCGAACCGAAATCGGCGACCGGTGCGCAAGCAGGGCTGGCGTC | 0.578 |
| 1.0 (DMSO control at this site: 1-bp insertion 0.521, MH deletion 0.323, edited 0.141) GTGTCACAGTGCACGAGTGACGGGATAATGTGCTGACAGGTAATTGATAGGCTTCCAACTT | 0.256 |
| 0.0 (DMSO control at this site: 1-bp insertion 0.463, MH deletion 0.339, edited 0.14) AGGATTACCGAGACCTACGCGAACCGAAATCGCTGTCCGGTGCGCAAGCAGGGCTGGCGTC | 0.37 |
| 3.0 (DMSO control at this site: 1-bp insertion 0.109, MH deletion 0.149, edited 0.09) TGCTAGCGCCCCCACAAAGCGGACCAGCCAGCACTATAGGGAATAAGGCCAACTTGCACCC | 0.188 |
| 7.0 (DMSO control at this site: 1-bp insertion 0.128, MH deletion 0.374, edited 0.098) TACTCAACCGAGACCTACGCGAACCGAAATCGTATGCCGGTGCGCAAGCAGGGCTGGCGTC | 0.414 |
| 39.0 (DMSO control at this site: 1-bp insertion 0.328, MH deletion 0.371, edited 0.204) CTGCACAGTCACTTAGGATAGGAGAAGATGATGTATAGGGTTTAGTGGGAGATGTTGCAAG | 0.414 |

| Target | fraction of microhomology deletions among edited reads |
| --- | --- |
| 21.0 CGATTGAGAGTCAAACGGGCCAGAAAACTCCGGGAACGGGCCAGAAAACTCCGGGGCATGG | 0.216 |
| 25.0 (DMSO control at this site: 1-bp insertion 0.017, MH deletion 0.774, edited 0.143) GGGCCTGAATGGTGTGGACATCTACTCGCTGGTGAGCTGGTGACTGAAAACATTCAGTGGC | 0.792 |
| 27.0 CCAGAATTAGAACATATCATCTGGACCCTTTTCCATCTGGACCCTTTTCCAGCACACCCTG | 0.214 |
| 40.0 (DMSO control at this site: 1-bp insertion 0.072, MH deletion 0.192, edited 0.189) GCGAATCAACTGTTCAACAACAGCAGCAGCCACCTGGAGGACTACAGTGGCCTGTCCGTGT | 0.211 |
| 42.0 (DMSO control at this site: 1-bp insertion 0.145, MH deletion 0.655, edited 0.132) GGGCTAAACCTATGAGCACAGTAGAACTAAGGGTGGGTGGTGTAGCTAAAGAACTTGACCA | 0.683 |
| 28.0 (DMSO control at this site: 1-bp insertion 0.035, MH deletion 0.77, edited 0.142) TGGTTCTTCCTTTGTAGAGAGTGTTCATCTGGGAATCTGGGACTTGGATGAGACAATCATT | 0.794 |
| 2.0 (DMSO control at this site: 1-bp insertion 0.364, MH deletion 0.356, edited 0.125) GGTGCCCCCGAGACCTACGCGAACCGAAATCGATGTCCGGTGCGCAAGCAGGGCTGGCGTC | 0.417 |
| 4.0 (DMSO control at this site: 1-bp insertion 0.146, MH deletion 0.523, edited 0.125) ACGCCTTAGTGCACGAGTGACGGGATAATGTGGTCTCAGGTAATTGATAGGCTTCCAACTT | 0.592 |
| 46.0 TTAAGAGCAATGTTCACGCAACTTGAAATTATATCTGTGGTCTTCAAATTGTCTTTTGTCA | 0.417 |
| 31.0 (DMSO control at this site: 1-bp insertion 0.315, MH deletion 0.329, edited 0.026) ACCTCCACAGGCTGGGTGGCCCGGAGGCTGGGCGGCCCGGAGGCTGGGCTGGGCGAGTATC | 0.467 |
| 29.0 (DMSO control at this site: 1-bp insertion 0.084, MH deletion 0.745, edited 0.133) TTGATGAACTTCCTCTTCTTCTCATGTCTCCGGTCTCCGGTAGGCCACGTGCATGGCCACT | 0.751 |
| 17.0 (DMSO control at this site: 1-bp insertion 0.112, MH deletion 0.348, edited 0.058) CCATAGCGCGATAAATATGACGGCTCATCCTGTATGACGGCTCATCCTGTATCAACTGTCC | 0.43 |
| 45.0 (DMSO control at this site: 1-bp insertion 0.017, MH deletion 0.666, edited 0.101) TTACACAGCATGAACTGCTAGGTGATGATGTCAGATTCGGTTTTACTAACTTCTCCAAAAA | 0.624 |
| 30.0 (DMSO control at this site: 1-bp insertion 0.074, MH deletion 0.67, edited 0.142) GAGCTGGCATGAGTATTTGTGCCACATGGCTCCCACATGGCTCCACATGCAAGTTTGAAAC | 0.684 |
| 44.0 (DMSO control at this site: 1-bp insertion 0.181, MH deletion 0.512, edited 0.123) ACACATACCTTCTTCGAGGCAGCCAGCATGATGAGACAGGTCTCCCACAAACACATCGTGT | 0.531 |
| 20.0 (DMSO control at this site: 1-bp insertion 0.349, MH deletion 0.138, edited 0.084) TACAGGTGTAGACTGGTTACGTGGCTGCGGAATTGACTGGTTACGTGGCTGCGGAATTTTG | 0.246 |
| 43.0 (DMSO control at this site: 1-bp insertion 0.134, MH deletion 0.714, edited 0.104) AGTTTAACTTACTCCGGCCAAAAAAGAACTGCACCTCTGGAGCGGGTTAGTGGTGGTGGTA | 0.683 |
| 33.0 (DMSO control at this site: 1-bp insertion 0.008, MH deletion 0.771, edited 0.112) CATTAAGAGCAGCTGCCGGCCCCCAAGTGGACAGAGCTGGCCCTGCTGATTCAACAGTGCA | 0.724 |
